Mcl1-Bid inh – disrupts binding of human Mcl-1 to Bid peptide; 220,000 tested, 0.97% active; inhibition, % at 21.7 µM; TR-FRET Mcl-1/Bid-Dy647 peptide binding, 1536-well; Q07820;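 active = compounds that cut the binding signal by more than half at the single screening dose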;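 also: His-tagged Mcl-1 with europium anti-His antibody binding Bid BH3 peptide; 0% = Mcl-1 plus peptide wells and 100% = peptide-only wells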
eIF4E-4G inh – inhibitors of eIF4E and eIF4G interaction in translation initiation; 220,000 tested, 0.37% active; P63073+Q04637; inhibition, % at 21.7 µM; TR-FRET eIF4E-eIF4GI(517-606) binding, 2 h;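 active = inhibition above about 30%, limit read from the data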;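 also: 0% = full FRET control wells and 100% = background wells lacking eIF4GI fragment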
Pf gametocyte – P. falciparum stage V gametocyte viability inhibition | 150,000 tested, 0.065% active | AID 743093 | inhibition, % at 10.9 µM | P. falciparum stage V gametocytes, ATP luminescence, 24 h;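 active = inhibition above the mean plus 3 SD of compounds within the control limits, set per campaign, cut at about 38% in these data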;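 also: 0% = DMSO wells and 100% = medium only without gametocytes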
14-3-3 Bad inh – disrupts binding of bovine 14-3-3 zeta to phospho-Bad peptide | P63103 | TR-FRET 14-3-3zeta/Dy647-pBad peptide displacement, 1 h | inhibition, % at 21.7 µM | 220,000 tested, 0.71% active | AID 781;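 active = inhibition above about 70%, limit read from the data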;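 also: 0% = full 14-3-3 plus peptide FRET controls and 100% = background without 14-3-3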
Mcl-1 Bim block – human Bim-Mcl-1 interaction inhibition | Q07820 | Bead-based flow cytometry, Bim peptide-Mcl-1 binding | inhibition, % at 10 µM | 190,000 tested, 0.1% active | AID 1009; in the data active = inhibition above about 40%;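 also: 0% = no compound tracer wells and 100% = peptide blocker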
Mcl1 Noxa PPI – Mcl-1/Noxa interaction inhibition; Q07820; TR-FRET Mcl-1/Noxa peptide binding, 2 h; inhibition, % at 21.7 µM; 220,000 tested, 1.5% active;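 active = compounds that cut the protein-peptide binding signal by more than 50% relative to plate controls in a single-dose test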;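 also: His-tagged Mcl-1 with rhodamine Noxa BH3 peptide and terbium anti-His antibody; 0% = Mcl-1 plus Noxa peptide wells and 100% = peptide-only wells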
* = called active by the depositor; . = no result given; [ ] = dose if it differs, or a comment. The list is not random: actives were taken first. Their share in the collection is about 2.7%.

SMILES | Mcl1-Bid inh | eIF4E-4G inh | Pf gametocyte | 14-3-3 Bad inh | Mcl-1 Bim block | Mcl1 Noxa PPI
COc1cc([N+](=O)[O-])ccc1N=Nc1c(N)[nH]n(-c2ccccc2)c1=O | -49 | 4 | 13 | -4 | 0 | 25
COc1cc(C(C)=O)ccc1OCC(O)Cn1nc(C)c(C(C)=O)c1C (configuration not stated) | . | . | 0 | . | . | .
O=C(c1cnc(Cl)c(Cl)c1)N1CCC(Cc2ccccc2)CC1 | 4 | 6 | . | 0 | 1 | 51*
CCCCn1c(N)c(NCC(C)C)c(=O)[nH]c1=O | -49 | 0 | -14 | -11 | -17 | 22
Cc1ccc2nc(Cl)c(/C=N/NC(=O)CN3CCOCC3)cc2c1 | . | . | 7 | . | . | .
CN(C)c1ccc(NC2=C(Cl)C(=O)c3ccccc3C2=O)cc1 | -45 | 16 | -18 | -15 | 4 | 100*
CC1(C)CC(N=c2cc(-c3ccccc3)oc3ccc(Cl)cc23)CC(C)(C)N1 | 8 | 1 | -22 | 18 | -5 | 10
CC(C)C(NC(=O)C12CC3CC(CC(C3)C1)C2)C(=O)NC1=NCCS1 (configuration not stated) | -14 | 40* | . | 5 | 3 | 7
COc1ccc2oc(=O)c(C(=O)OCC(=O)c3ccc([N+](=O)[O-])cc3)cc2c1 | -5 | 0 | . | 5 | 0 | 17
O=C(O)CC1c2ccccc2CCN1S(=O)(=O)c1cccs1 (configuration not stated) | . | . | 6 | . | . | .
Cc1cc(C)c2c(c1)c(C)cc1nnc(SCC(=O)c3cccs3)n12 | -15 | 0 | . | 73* | -3 | -3
COc1cc(C=O)ccc1OS(=O)(=O)c1ccc(NC(C)=O)cc1 | 53* | 3 | 6 | 14 | -4 | 5
Nc1[nH]n(-c2ccccc2)c(=O)c1N=Nc1ccccc1[N+](=O)[O-] | 40 | -24 | . | 12 | 3 | 60*
COc1ccccc1N1CCN(C2CCN(C(=O)c3ccc(F)cc3)CC2)CC1 | -8 | -4 | 17 | 2 | -6 | -7
COc1ccc(CN2CCN(C(=O)c3cccc4ccccc34)CC2)c(OC)c1OC | . | . | -8 | . | . | .
COc1cc2c(c(OC)c1O)C(=O)CO2 | -49 | -1 | . | -5 | . | 15
O=C(O)CCN1C(=O)S/C(=C\c2cccnc2)C1=O | 91* | 7 | -11 | 0 | . | 13
c1coc(Cn2nnnc2CN2CCN(C3CCCC3)CC2)c1 | 19 | 15 | . | 79* | -3 | 32
Cc1nc2nc3c(cn2n1)C(=O)CCC3 | -10 | 4 | . | 11 | -3 | 16
Cc1ccc(OCC(=O)OCC(=O)c2c(N)n(C)c(=O)n(C)c2=O)cc1C | 10 | 4 | . | -20 | 0 | 4
COc1ccccc1Nc1nc(-c2sc(NC(=O)c3ccccc3)nc2C)cs1 | -32 | -2 | . | 20 | 0 | 26
O=C1NC(c2ccc3c(c2)OCO3)Nc2ccccc21 (configuration not stated) | -13 | 5 | 14 | -7 | 0 | -4
Oc1cc2c(cc1O)[C@@H](c1ccccc1)CNCC2 | -19 | -5 | . | -7 | 7 | 67*
CN(C)S(=O)(=O)c1cccc(NC(=O)c2cc3ccccc3o2)c1 | -21 | 1 | 9 | 75*[fluorescence artefact?] | 0 | 11
OCCCN=c1cc(-c2ccccc2)oc2ccc(Cl)cc12 | -19 | 11 | . | 193*[fluorescence artefact?] | 0 | 8
SMILES | Mcl1-Bid inh | eIF4E-4G inh | Pf gametocyte | 14-3-3 Bad inh | Mcl-1 Bim block | Mcl1 Noxa PPI
S=c1[nH]c(-c2ccccc2)cn1/N=C/c1ccccc1Br | -34 | -1 | . | -2 | -6 | 28
O=C(NCc1ccccc1)c1ccc2c(=O)[nH]c3c(C(=O)NCC4CCCO4)sc(=S)n3c2c1 (configuration not stated) | -35 | 6 | 4 | -17 | 0 | 64*
O=C(Nc1nc(-c2ccncc2)cs1)c1ccco1 | -13 | -15 | . | -5 | -1 | 94*
Cc1cccnc1NC(=O)Cn1nc(-c2ccccc2)oc1=S | -9 | 22 | 12 | -6 | -4 | 3
O=C1ON=C(c2ccccc2)/C1=C/c1ccc(OS(=O)(=O)c2ccccc2)cc1 | 18 | 5 | -3 | 49 | -7 | 72*
Cc1nc(SCC(=O)NC(=O)NC(C)(C)C)nc(C)c1C | -17 | -11 | -10 | -2 | . | -21
COc1ccc(C(=O)NC2CCN(S(=O)(=O)c3ccccc3F)CC2)cc1 | . | . | 7 | . | . | .
O=C(CSc1nc2ccc([N+](=O)[O-])cc2[nH]1)c1ccc2ccccc2c1 | 29 | -3 | . | -11 | 0 | 62*
CCOc1cc(/C=C2/C(=N)N3C=CSC3=NC2=O)ccc1OCCCOc1ccccc1C | 57* | -16 | -7 | 8 | 0 | 35
O=C1NC(=S)N/C1=C/c1ccc(-c2c(Br)cc([N+](=O)[O-])cc2Br)o1 | 98* | -12 | . | 95*[fluorescence artefact?] | -2 | 86*
C/C=C(/C)C(=O)Nc1cccc(C2=NOC3(C2)C[C@H](C(N)=O)N(C(=O)c2ccccc2)C3)c1 (some centres not stated) | -27 | 0 | -10 | -1 | . | 26
O=[N+]([O-])c1ccc2nonc2c1Nc1ccccc1 | . | . | -10 | . | . | .
COc1cccc(/C=N/NC(=O)c2ccc(COc3ccc(Cl)cc3Cl)o2)c1 | 5 | -5 | -7 | 12 | 0 | 11
CN(CCOc1ccccc1)CC(=O)Nc1cccc(Br)c1 | 31 | 5 | . | 74* | -7 | 29
COc1ccc(/C=C/C(=O)c2cc3c(cc2N)OCO3)cc1 | -50 | 1 | -8 | -19 | 0 | 6
CC(=O)Nc1sc(C)c(C)c1C(=O)OC(C)C | -54 | 0 | -3 | 2 | -3 | -13
O=C(Nc1ccccn1)c1cccc(S(=O)(=O)N2CCOCC2)c1 | -2 | -2 | -8 | -18 | 0 | 6
CCN1CCc2c(sc(NC(=S)NC(=O)c3ccc(Cl)cc3)c2C(N)=O)C1 | -1 | -5 | -4 | -3 | . | 19
O=C(NNC(=S)NCC1CCCO1)c1cccc(S(=O)(=O)N2CCOCC2)c1 (configuration not stated) | -26 | 7 | -9 | -25 | -1 | 6
COc1ccccc1CNC(=O)/C=C/c1ccc(Br)o1 | 23 | 10 | -14 | 9 | 3 | 70*
C/C(=N\Nc1ccc(C(=O)O)cc1)c1ccc2c(c1)Nc1ccccc1S2 | 57* | 12 | -12 | 10 | . | 87*
O=C(O)C1OC(Oc2c(-c3ccc(O)c(O)c3)oc3cc(O)cc(O)c3c2=O)C(O)C(O)C1O (configuration not stated) | 2 | 7 | . | -3 | 0 | 53*
